Data on 39 compounds can be found in PubChem BioAssay (EPA / NIEHS).

The source made the active and inactive calls. The calls were made as follows: active = hit-call score of the fitted dose curve at least 0.9, where 1 is the maximum; inactive = score below 0.9.

Broadly, the AC50 is the concentration giving half of the maximal activity seen.

In the first experiment the target is Heat shock factor protein 1 (Homo sapiens) (UniProt Q00613). The experiment in a line: ATG_HSE_CIS: Attagene CIS-FACTORIAL HepG2 Assay for human Heat Shock Transcription Factor 1 (HSE) (AID 2282953). The note with it: HepG2 HSE cis-reporter, Attagene RNA transcription; actives raise or lower the signal. The method in brief: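 Endogenous transcription factor activity captured via cis-promoter reporter units transfected into HepG2; treatment lasted 24 h. Fluorescence intensity of reporter fragments analysed with bidirectional curve fitting, DMSO baseline.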
Sequence of Heat shock factor protein 1 (Homo sapiens) (Q00613 whole entry, looked up, the tested form may be a part): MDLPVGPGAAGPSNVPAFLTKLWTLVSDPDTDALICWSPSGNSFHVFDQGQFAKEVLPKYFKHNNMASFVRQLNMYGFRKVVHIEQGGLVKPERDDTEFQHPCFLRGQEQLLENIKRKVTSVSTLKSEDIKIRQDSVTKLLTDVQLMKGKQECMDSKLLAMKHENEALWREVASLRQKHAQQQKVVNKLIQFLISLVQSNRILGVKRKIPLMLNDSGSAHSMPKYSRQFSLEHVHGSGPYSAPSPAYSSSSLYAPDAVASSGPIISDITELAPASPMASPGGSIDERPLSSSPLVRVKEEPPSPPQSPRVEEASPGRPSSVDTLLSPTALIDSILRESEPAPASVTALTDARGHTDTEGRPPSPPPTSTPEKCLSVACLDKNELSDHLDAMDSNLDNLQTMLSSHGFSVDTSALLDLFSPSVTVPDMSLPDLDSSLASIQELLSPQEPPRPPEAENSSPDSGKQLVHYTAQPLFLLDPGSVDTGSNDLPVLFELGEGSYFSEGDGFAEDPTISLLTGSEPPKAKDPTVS
As to `Cc1cc(=O)[nH]o1`, the call was inactive.
The same measure, in the same setting: next, `CCCCC(CC)CO[N+](=O)[O-]` (stereo unspecified): “inactive”; `COP(=S)(OC)Oc1c(Cl)cc(C)cc1Cl`: “inactive”; `O=Cc1cccc(Oc2ccccc2)c1`: “inactive”.
On the same count and under the same terms, the result for `COP(=S)(OC)Oc1ccc(S(=O)(=O)N(C)C)cc1` reads “inactive”; that for `CCCCCCCCc1ccc(O)cc1`, “inactive”.
For `CC(=O)C(Cl)C(=O)N(C)C` (stereo unspecified), the outcome was inactive.
The same measure, in the same setting: next, `Cl/C=C/Cl`: “inactive”.
Take `O=P(O)(O)CN(CP(=O)(O)O)CP(=O)(O)O`: the outcome was inactive.
Consider `O=CC=O`, for which the result was inactive.
Still for that read-out and setting: next, `O=c1[nH]c(=O)[nH]c(=O)[nH]1`: “inactive”; `CNC`: “inactive”.
Turning to `CC(=O)c1cc(C(C)(C)C)cc2c1CCC2(C)C`, the AC50 was 64.4 µM (active).
For the compound `CCc1ccccc1N`, the compound was classed as inactive.
Consider `O=C(CCl)CCl`, for which the concentration at half-maximal activity (AC50) is 58.7 µM (active).
With `ClCc1ccccn1`, the outcome was inactive.
As for `O=C/C=C/c1ccccc1`, the result was inactive.
Same read-out and setting: next, `CC(C#N)CCC#N` (stereo unspecified): “inactive”; `C=CC(=O)OCCCCCC(C)C`: “inactive”.
With `O=C1C(Cl)=C(Cl)C(=O)c2ccccc21`, the AC50 was 13.6 µM (active).
Regarding `ClCC(Cl)CCl`, the compound was classed as inactive.
Same read-out and setting: the result for `COc1cc(OC)nc(NC(=O)NS(=O)(=O)c2ncccc2C(=O)N(C)C)n1` reads “inactive”; that for `ClC1=C(Cl)[C@]2(Cl)[C@H]3[C@H]([C@H]4C=C[C@H]3C4)[C@@]1(Cl)C2(Cl)Cl`, “inactive”.
The same measure, in the same setting: the result for `COP(=S)(OC)Oc1cc(Cl)c(Cl)cc1Cl` reads “inactive”.
Same read-out and setting: next, `CCC(C)c1cccc(C(C)CC)c1O` (stereo unspecified): “inactive”.
Take `C=CC#N`: the compound was called inactive.
As for `ClC(Cl)=C(Cl)C(Cl)=C(Cl)Cl`, the half-maximal activity concentration (AC50) is 144 µM (active).
Turning to `O=S(=O)(c1ccc(Cl)cc1)c1ccc(Cl)cc1`, the outcome was inactive.
As to `CCCCP(CCCC)CCCC`, the compound was classed as inactive.
As for `CC(Br)C(=O)O` (stereo unspecified), the call was inactive.
Same read-out and setting: next, `O=C(NCO)NCO`: “inactive”.
On the same count and under the same terms, the result for `C=C(C)C#N` reads “inactive”; that for `COc1cccc(C=O)c1`, “inactive”; that for `OCC(O)CCl` (stereo unspecified), “inactive”.
Take `Cc1ccccc1C(=O)Nc1cccc(OC(C)C)c1`: the result was inactive.
Take `CC(C)(c1ccc(OCC2CO2)cc1)c1ccc(OCC2CO2)cc1` (stereo unspecified): the half-maximal activity concentration (AC50) is 60.5 µM (active).
For the compound `Nc1ccc(N=Nc2ccc(-c3ccc(N=Nc4c(S(=O)(=O)O)cc5cc(S(=O)(=O)O)c(N=Nc6ccccc6)c(O)c5c4N)cc3)cc2)c(N)c1`, the call was inactive.

Test system in the next experiment: not listed separately
The experiment is described as follows: ATG_MRE_CIS: Attagene CIS-FACTORIAL HepG2 Assay for human Metal Responsive Element (MRE) (AID 2282954). The note with it: HepG2 MRE cis-reporter transcription, Attagene multiplex; actives raise or lower the signal. The method in brief: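 After a 24 h chemical exposure, transiently transfected HepG2 cells yield RNA whose reporter sequences are amplified, FAM-labelled and sized by capillary electrophoresis. Curves are fitted bidirectionally relative to DMSO.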
Consider `Cc1cc(=O)[nH]o1`, for which the compound was called inactive.
On the same count and under the same terms, next, `CCCCC(CC)CO[N+](=O)[O-]` (stereo unspecified): “inactive”.
On to `COP(=S)(OC)Oc1c(Cl)cc(C)cc1Cl`, for which the half-maximal activity concentration (AC50) was 27.1 µM (active).
Consider `O=Cc1cccc(Oc2ccccc2)c1`, for which the compound was classed as inactive.
As to `COP(=S)(OC)Oc1ccc(S(=O)(=O)N(C)C)cc1`, the AC50 was 69 µM (active).
Take `CCCCCCCCc1ccc(O)cc1`: the outcome was inactive.
On to `CC(=O)C(Cl)C(=O)N(C)C` (stereo unspecified), for which the AC50 was 100 µM (active).
Regarding `Cl/C=C/Cl`, the call was inactive.
On the same count and under the same terms, the result for `O=P(O)(O)CN(CP(=O)(O)O)CP(=O)(O)O` reads “inactive”; that for `O=CC=O`, “inactive”; that for `O=c1[nH]c(=O)[nH]c(=O)[nH]1`, “inactive”.
On the same count and under the same terms, next, `CNC`: “inactive”.
Regarding `CC(=O)c1cc(C(C)(C)C)cc2c1CCC2(C)C`, the AC50 was 70.4 µM (active).
On to `CCc1ccccc1N`, for which the compound was called inactive.
As for `O=C(CCl)CCl`, the half-maximal activity concentration (AC50) was 48.9 µM (active).
For the compound `ClCc1ccccn1`, the compound was called inactive.
On the same count and under the same terms, the result for `O=C/C=C/c1ccccc1` reads “inactive”; that for `CC(C#N)CCC#N` (stereo unspecified), “inactive”.
On the same count and under the same terms, the result for `C=CC(=O)OCCCCCC(C)C` reads “inactive”; that for `O=C1C(Cl)=C(Cl)C(=O)c2ccccc21`, “inactive”; that for `ClCC(Cl)CCl`, “inactive”.
Still for that read-out and setting: next, `COc1cc(OC)nc(NC(=O)NS(=O)(=O)c2ncccc2C(=O)N(C)C)n1`: “inactive”.
For the compound `ClC1=C(Cl)[C@]2(Cl)[C@H]3[C@H]([C@H]4C=C[C@H]3C4)[C@@]1(Cl)C2(Cl)Cl`, the AC50 was 3.77 µM (active).
On to `COP(=S)(OC)Oc1cc(Cl)c(Cl)cc1Cl`, for which the call was inactive.
Still for that read-out and setting: the result for `CCC(C)c1cccc(C(C)CC)c1O` (stereo unspecified) reads “inactive”; that for `C=CC#N`, “inactive”.
Take `ClC(Cl)=C(Cl)C(Cl)=C(Cl)Cl`: the AC50 is 152 µM (active).
The same measure, in the same setting: next, `O=S(=O)(c1ccc(Cl)cc1)c1ccc(Cl)cc1`: 101 µM (active).
Turning to `CCCCP(CCCC)CCCC`, the call was inactive.
Turning to `CC(Br)C(=O)O` (stereo unspecified), the compound was classed as inactive.
For `Nc1ccc(-c2ccc(N)c(Cl)c2)cc1Cl`, the AC50 is 46.5 µM (active).
Regarding `O=C(NCO)NCO`, the call was inactive.
Same read-out and setting: next, `C=C(C)C#N`: “inactive”.
Regarding `COc1cccc(C=O)c1`, the compound was classed as inactive.
Same read-out and setting: the result for `OCC(O)CCl` (stereo unspecified) reads “inactive”; that for `Cc1ccccc1C(=O)Nc1cccc(OC(C)C)c1`, “inactive”.
For `CC(C)(c1ccc(OCC2CO2)cc1)c1ccc(OCC2CO2)cc1` (stereo unspecified), the half-maximal activity concentration (AC50) was 31.8 µM (active).
In the case of `CCC[CH2][Sn]([CH2]CCC)([CH2]CCC)[O]C(=O)c1ccccc1`, the call was inactive.
On to `Nc1ccc(N=Nc2ccc(-c3ccc(N=Nc4c(S(=O)(=O)O)cc5cc(S(=O)(=O)O)c(N=Nc6ccccc6)c(O)c5c4N)cc3)cc2)c(N)c1`, for which the call was inactive.
